Test [1] concerns XIP peptide (Xip251-270) binding. Description: small-molecule binders of XIP peptide, primary screen, biochemical, small-molecule microarray, fluorescence 635/667 nm, 0.1 µg/mL protein (AID 1182). The conditions noted are these: fluorescent protein binding, 635 nm, higher = more signal, called active from +8 up or from −8 down.
Test [2] relates to XIP peptide (Xip251-270). Description: small-molecule binders of XIP peptide, primary screen, biochemical, small-molecule microarray, fluorescence 635/667 nm, 0.5 µg/mL protein (AID 1183). The conditions noted are these: small-molecule microarray binding, fluorescence 635 nm; higher = more signal.
The nature of test [3]: Plasmodium falciparum growth inhibition, primary screen, strain 3D7, DAPI fluorescence, 100 nL (AID 1184).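 Further: parasites grown inside human red blood cells in medium with human serum.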 The conditions noted are these: P. falciparum 3D7 growth, 3 d, higher = more signal.
The target in test [4] is Homeobox protein Hox-A13 (Mus musculus) (UniProt Q62424). Description: inhibitors of HoxA13-DNA binding, primary screen, biochemical, fluorescence polarization, labeled oligonucleotide (AID 1185). The conditions noted are these: 15 min, higher = more signal, called active from +8 up or from −8 down. For orientation: Fluorescence polarisation rises when a labelled molecule tumbles more slowly, as on binding a larger partner.

Test [5] in a line: inhibitors of hydroxyurea-induced Chk1 phosphorylation, primary screen, imaging, HeLa, phospho-Chk1 antibody, percent positive cells (AID 1186). As to conditions: hydroxyurea-induced phospho-Chk1 immunofluorescence imaging, higher = more signal.
Test [6] in a line: inhibitors of hydroxyurea-induced Chk1 phosphorylation, primary screen, imaging, HeLa, phospho-Chk1 nuclear intensity (AID 1187). As to conditions: hydroxyurea-induced phospho-Chk1 immunofluorescence imaging, higher = more signal.

Activity calls are given as the source filed them. Unless noted, how the calls were made is not given here.

Consider 25 compounds from PubChem BioAssay.

Sequence of Homeobox protein Hox-A13 (Mus musculus) (Q62424 whole entry, looked up): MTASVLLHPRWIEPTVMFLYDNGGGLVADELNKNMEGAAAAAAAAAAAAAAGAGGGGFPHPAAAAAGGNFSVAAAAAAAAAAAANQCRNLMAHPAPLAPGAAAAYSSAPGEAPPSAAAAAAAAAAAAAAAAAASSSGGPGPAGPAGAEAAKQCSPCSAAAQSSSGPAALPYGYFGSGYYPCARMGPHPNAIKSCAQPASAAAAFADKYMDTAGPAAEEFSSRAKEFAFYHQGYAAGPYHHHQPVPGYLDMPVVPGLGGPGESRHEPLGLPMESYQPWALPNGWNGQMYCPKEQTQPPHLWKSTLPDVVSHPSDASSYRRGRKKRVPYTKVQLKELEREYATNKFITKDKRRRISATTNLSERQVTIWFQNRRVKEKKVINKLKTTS

Turning to `N#Cc1ccc(NN2C(C(O)c3ccc(Br)cc3)C=CC3C(=O)N(c4ccccc4)C(=O)C32)cc1` (stereo not given), the composite z-score is 1.13 (inactive) in test [1] and 0.529 in test [2]. For the same compound, the z-score in test [3] was 0.401; in test [4], -3.13 (inactive); in test [5] it was 0.0643 (inactive); in test [6] it was 0.0338 (inactive).
Regarding `C=CCC(OC(C)=O)[C@@H]1[C@@H](N(Cc2ccc(-c3cccc(C(F)(F)F)c3)o2)C(=O)c2ccc(-c3ccccc3)cc2)c2cc(OCCCO)ccc2N1C(=O)Cc1ccc2ccccc2c1` (stereo not given in full), the values for the composite z-score in test [1] and in test [2] were -0.186 (inactive) and -0.738, respectively. The z-score in test [3] is -0.694; in test [4], -1.1 (inactive); in test [5], 0.345 (inactive); in test [6], 0.291 (inactive).
`O=C1C2C=CC(C(O)C3CC=CCC3)N(Nc3ccccc3)C2C(=O)N1c1ccccc1` (stereo not given): the composite z-score in test [1] was 0.767 (inactive); in test [2], 0.748. Further, the z-score in test [3] was -0.653; in test [4] it was -3.25 (inactive); in test [5], 0.639 (inactive); in test [6], 0.201 (inactive).
Turning to `C=CC[C@]1(C(=O)N2CCOCC2)COC(c2ccc(OCCCO)cc2)=N1`, the results for the composite z-score in test [1] and in test [2] were 0.627 (inactive) and 0.879, respectively. For the same compound, the z-score in test [3] is -0.813; in test [4], -6.97 (inactive); in test [5], -0.374 (inactive); in test [6], -0.0405 (inactive).
On to `COC(=O)[C@@]1(Cc2ccccc2)[C@H]2c3cc(C(=O)N(C)C)n(Cc4ccc(C)o4)c3C[C@H]2CN1C(=O)c1ccccc1`, for which the composite z-score in test [1] is 0.681 (inactive); in test [2], -0.523. The z-score in test [3] is -1.81; in test [4], 0.0385 (inactive); in test [5], 1.19 (inactive); in test [6] it was 0.841 (inactive).
For `CC(C)NC(=O)[C@@]1(C)c2ccccc2C(=O)N(Cc2ccc(OC(F)(F)F)cc2)[C@H]1c1ccc(CO)cc1`, the composite z-score in test [1] is 0.697 (inactive); in test [2] it was 0.836. In addition, the z-score in test [3] was -1.75; in test [4], -3.07 (inactive); in test [5], -0.0939 (inactive); in test [6], -0.0444 (inactive).
On to `COCC(=C=CC[C@H](O)c1ccc(OCCO)cc1)CCO`, for which the composite z-score in test [1] was 0.407 (inactive); in test [2] it was -0.252. Also, the z-score in test [3] was -2.93; in test [4] it was -3.28 (inactive); in test [5] it was -0.638 (inactive); in test [6], -0.571 (inactive).
On to `CCOC(=O)[C@@H]1CCCCN1C(=O)C(=O)OC`, for which the figures for the composite z-score in test [1] and in test [2] were 0.636 (inactive) and 0.271, respectively. Also, the z-score in test [3] is 1.99; in test [4], 0.731 (inactive); in test [5], 0.284 (inactive); in test [6], -0.0933 (inactive).
Regarding `C=CCNC(=O)[C@@H]1[C@H]2C(=O)O[C@H](c3ccccc3)[C@H](c3ccccc3)N2[C@H](c2ccc(O)cc2)[C@@]12C(=O)N(C(=O)OCCOC)c1ccc(C#CC3=CCCCC3)cc12`, the composite z-score was 0.423 (inactive) in test [1] and 0.672 in test [2]. Besides, the z-score in test [3] was 0.608; in test [4] it was -0.465 (inactive); in test [5], -0.472 (inactive); in test [6], -1.01 (inactive).
As to `COCCCNC(=O)[C@@H]1c2ccccc2C(=O)N(C(C)C)[C@H]1c1ccc(CO)cc1`, the composite z-score was 0.147 (inactive) in test [1] and -0.0343 in test [2]. Besides, the z-score is -0.324 in test [3], -1.03 (inactive) in test [4], -0.244 (inactive) in test [5] and -0.504 (inactive) in test [6].
As for `CC1CC/C=C\[C@H]2OC34C=CCN(c5ccc6ccccc6c5)C(=O)[C@H]3N(CCCO)C(=O)[C@@H]4C2C(=O)O1` (stereo not given in full), the composite z-score is -0.103 (inactive) in test [1] and 0.327 in test [2]. For the same compound, the z-score was 0.293 in test [3], -5.63 (inactive) in test [4], 0.486 (inactive) in test [5] and 0.104 (inactive) in test [6].
Turning to `COc1ccc([Si](C)(C)[C@@H]2[C@@H](CCO)O[C@]3(C(=O)N(Cc4ccccc4)c4ccc(N5CCOC5=O)cc43)[C@H]2C)cc1`, the results for the composite z-score in test [1] and in test [2] were 0.849 (inactive) and 0.869, respectively. Further, the z-score in test [3] is -2.79; in test [4], -1.94 (inactive); in test [5] it was -1.29 (inactive); in test [6], -1.14 (inactive).
As to `COCCOC(=O)N1C(=O)[C@@]2(c3ccccc31)[C@H](C(=O)NC[C@H](O)c1ccccc1)[C@H]1C(=O)O[C@H](c3ccccc3)[C@H](c3ccccc3)N1[C@@H]2c1ccc(O)cc1`, the composite z-score in test [1] was 0.26 (inactive); in test [2], 0.819. The z-score was -1.02 in test [3], -3.48 (inactive) in test [4], 0.326 (inactive) in test [5] and 0.653 (inactive) in test [6].
As for `[N-]=[N+]=NCc1ccccc1[C@H]1OC(c2ccc(OCCCO)cc2)=N[C@@]1(Cc1ccccc1N=[N+]=[N-])C(=O)NCC(O)CO` (stereo not given in full), the composite z-score in test [1] was 0.665 (inactive); in test [2] it was 0.603. Further, the z-score in test [3] is -2.31; in test [4] it was -4.17 (inactive); in test [5], -0.266 (inactive); in test [6] it was 0.0665 (inactive).
As for `CC(C)=C1C(=O)C(c2ccccc2)=C2CN3C(=O)N(CCc4ccccc4)C(=O)[C@]3(Cc3ccc(C(F)(F)F)cc3)[C@H]21`, the composite z-score is 1.05 (inactive) in test [1] and -0.498 in test [2]. Further, the z-score in test [3] was -0.503; in test [4] it was -1.59 (inactive); in test [5], 0.551 (inactive); in test [6], 0.465 (inactive).
As to `CC(C)C(CO)N1C(=O)[C@@H]2C3C(=O)OCCC/C=C\[C@H]3OC23C=CCN(Cn2nnc4ccccc42)C(=O)[C@@H]13` (stereo not given in full), the composite z-score in test [1] is -0.261 (inactive); in test [2] it was 0.348. For the same compound, the z-score in test [3] was 0.596; in test [4] it was -3.97 (inactive); in test [5], -0.833 (inactive); in test [6], -0.709 (inactive).
Take `COc1ccc(C#Cc2ccc3c(c2)[C@]2(C(=O)N3)[C@H](c3ccc(O)cc3)N3[C@H](c4ccccc4)[C@H](c4ccccc4)OC(=O)[C@H]3[C@@H]2C(=O)Nc2nc3ccccc3s2)cc1`: the results for the composite z-score in test [1] and in test [2] were -0.52 (inactive) and 0.77, respectively. Also, the z-score was -1.31 in test [3], -0.76 (inactive) in test [4], 0.372 (inactive) in test [5] and 0.669 (inactive) in test [6].
On to `O=C1[C@H]2C=C(I)[C@H](C[C@@H]2OCCOCCO)[C@@]12CO2`, for which the composite z-score in test [1] was 0.0014 (inactive); in test [2] it was -0.0714. Moreover, the z-score is 0.79 in test [3], 0.122 (inactive) in test [4], 0.363 (inactive) in test [5] and 0.401 (inactive) in test [6].
Consider `CCOc1cc(C(O)C2C=CC3C(=O)NC(=O)C3N2Nc2ccc(Cl)cc2Cl)ccc1O` (stereo not given), for which the figures for the composite z-score in test [1] and in test [2] were -0.736 (inactive) and 0.966, respectively. Further, the z-score in test [3] is 0.0361; in test [4], -2.05 (inactive); in test [5] it was 0.394 (inactive); in test [6] it was 0.627 (inactive).
For `COc1ccccc1CN1C(=O)c2ccccc2[C@](Cc2ccccc2I)(C(=O)O)[C@@H]1c1ccc(CO)cc1`, the composite z-score was 0.382 (inactive) in test [1] and 0.798 in test [2]. Also, the z-score in test [3] is -0.0897; in test [4] it was -5.51 (inactive); in test [5], -0.138 (inactive); in test [6], 0.142 (inactive).
On to `CCOC(=O)C[C@H]1[C@H](OC(=O)c2ccccc2-c2ccccc2)[C@@H](NC(=O)c2ccc3ccccc3n2)c2cc(OCCCO)ccc2N1C(=O)Cc1ccc(OC)cc1`, for which the composite z-score in test [1] is -0.0195 (inactive); in test [2], -0.203. The z-score in test [3] was -1.64; in test [4], -2.31 (inactive); in test [5], 0.332 (inactive); in test [6] it was -0.135 (inactive).
In the case of `C=C(C(=O)CC[C@H](OC(=O)c1ccccc1-c1ccccc1C(=O)O)c1cccc(OCCO)c1)C(C)C`, the composite z-score was -0.145 (inactive) in test [1] and 0.232 in test [2]. The z-score is -2.12 in test [3], -5.93 (inactive) in test [4], 0.442 (inactive) in test [5] and -0.51 (inactive) in test [6].
As to `COCCOC(=O)N1C(=O)[C@@]2(c3cc(C#CC4(O)CCCCCC4)ccc31)[C@H](c1ccc(O)cc1)N1[C@H](c3ccccc3)[C@H](c3ccccc3)OC(=O)[C@H]1[C@@H]2C(=O)N1CCN(c2ncccn2)CC1`, the composite z-score was 0.0849 (inactive) in test [1] and 0.699 in test [2]. Also, the z-score in test [3] was -1.99; in test [4] it was -1.62 (inactive); in test [5] it was 0.13 (inactive); in test [6] it was 0.232 (inactive).
Take `[N-]=[N+]=Nc1ccccc1[C@@H]1OC(c2ccc(OCCCO)cc2)=N[C@]1(Cc1ccccc1)C(=O)O`: the composite z-score was 0.315 (inactive) in test [1] and 0.721 in test [2]. Further, the z-score in test [3] is -1.85; in test [4], -4.29 (inactive); in test [5], -0.178 (inactive); in test [6], 0.168 (inactive).
With `CCOC(=O)C[C@H]1[C@H](OC(=O)Cc2ccc3c(c2)OCO3)[C@@H](NC(=O)c2ccc3ccccc3n2)c2cc(OCCCO)ccc2N1C(=O)c1ccccc1`, the composite z-score in test [1] was 0.269 (inactive); in test [2], 0.256. For the same compound, the z-score in test [3] is -1.03; in test [4] it was -2.41 (inactive); in test [5] it was -0.705 (inactive); in test [6] it was -0.277 (inactive).
